From PubChem BioAssay AID2205 (University of Pittsburgh Molecular Library Screening Center, 2009)
Screen size: about 200,000 compounds; about 1,600 (0.8%) were called active. The sample holds actives, similar compounds and a random draw of the others, so the mix is not that of the screen.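 How the source made its calls: active means plate Z-score above 3 for both tubulin-high and condensed-nucleus cell shares, with cell loss under 80%, at 10 µM; inactive means the rest, inconclusive results apart.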

experiment: microtubule stabilizers in HeLa cells, primary screen, imaging, high-content imaging (AID 2205); settings: HeLa tubulin immunostaining HCS, 24 h, at 10 µM; % Hoechst-high responders: measured here: nuclear condensation Hoechst responders, stronger effect = higher value, share of cells brighter than vehicle mean+2SD; % tubulin-high responders: stronger effect = higher value, share of cells brighter than vehicle mean+2SD; toxicity: measured here: cytotoxicity by cell density;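 on % tubulin-high responders: anti alpha tubulin signal scored within the nucleus-defined area of each cell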;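 on toxicity: 0% = mean cell density of plate MIN control wells and 100% = no cells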

Structure (SMILES) | % Hoechst-high responders | % tubulin-high responders | toxicity
Nc1ccc(Nc2ccccc2)cc1 | 2.02% | 3.57% (inactive) | 3.51%
O=C(NC(=S)Nc1ccc(S(=O)(=O)N2CCOCC2)cc1)c1ccccc1[N+](=O)[O-] | 1.54% | 3.32% (inactive) | 3.74%
Cc1onc(C(=O)NCc2ccc(F)cc2)c1[N+](=O)[O-] | 1.75% | 2.95% (inactive) | 6.2%
CCOC(=O)CSC1=C(C#N)C(c2ccco2)C(C(=O)OCc2ccccc2)=C(C)N1 (stereo not given) | 31.7% | 50.8% (active) | 30%
CCOC(=O)c1nc(-c2ccc3c(c2)OCO3)[nH]c1C | 10.2% | 26.6% (active) | 43%
CCc1ccccc1NC(=S)N(CCN1CCCCCC1)Cc1ccco1 | 2.22% | 4.39% (inactive) | 2.58%
Cc1ccc(-n2c(SCC(=O)N3c4ccccc4Sc4ccccc43)nnc2-c2ccncc2)cc1 | 1.48% | 4.83% (inactive) | 6.63%
CCn1c(/C=C/Nc2ccccc2)[n+](CC)c2ccc(C(=O)OCC(F)(F)F)cc21 | 3.06% | 2.82% (inactive) | 0.486%
CCc1ccc2c(c1)C(c1ccc([N+](=O)[O-])cc1)=NNC(c1ccccc1)=N2 | 3.31% | 2.17% (inactive) | 4.07%
O=C(Nc1ccn(Cc2ccccc2)n1)c1n[nH]c([N+](=O)[O-])c1Cl | 13.3% | 9.59% (active) | 24.4%
CSc1ccc(/C=N\NC(=O)CC(=O)NC(C)C)cc1 | 1.95% | 3.08% (inactive) | 8.56%
O=C(COC(=O)c1cc(S(=O)(=O)N2CCCCC2)ccc1Cl)NCc1ccco1 | 2.04% | 2.32% (inactive) | 4.83%
Cc1ccc(S(=O)(=O)CCC(=O)OCc2ccccc2)cc1 | 1.72% | 4.05% (inactive) | 4.99%
Cc1oc2cc([N+](=O)[O-])c(O)c([N+](=O)[O-])c2c1C(=O)c1ccc(Br)cc1 | 1.62% | 3.42% (inactive) | 6.71%
Cc1ccc(NC(=O)CC2S/C(=N/N=C3\CCCc4ccccc43)NC2=O)cc1 (stereo not given) | 2.08% | 1.84% (inactive) | 8.37%
Cc1ccc(S(=O)(=O)C2(S(=O)(=O)c3ccc(C)cc3)CCCC2)cc1 | 39.1% | 36.4% (active) | 67.7%
CC(C)(C)NC(=O)Cn1cnc2cc([N+](=O)[O-])ccc2c1=O | 1.76% | 5.69% (inactive) | 5.93%
Cc1ccc(-c2cc(C(=O)N/N=C/C=C/c3ccco3)c3ccccc3n2)cc1C | 1.03% | 1.52% (inactive) | 10.1%
COc1ccccc1OCCNC(=O)c1cc([N+](=O)[O-])cc([N+](=O)[O-])c1 | 1.79% | 2.35% (inactive) | 4.5%
O=C(/C=C/c1cccs1)NCc1cccnc1 | 2.05% | 2.55% (inactive) | 5.06%
CCC1(C(=O)c2ccccc2)C(c2cccc([N+](=O)[O-])c2)C1(C(=O)OC)C(=O)OC (stereo not given) | 2.35% | 3.4% (inactive) | 3.29%
Cc1cc(C)cc(C(=O)NCC(=O)OCC(=O)N2CCCCC2)c1 | 1.86% | 1.01% (inactive) | 6.66%
CCc1ccccc1NC(=O)Cc1cn(C)c2ccccc12 | 1.88% | 2.42% (inactive) | 1.32%
O=c1[nH]n(-c2ccc([N+](=O)[O-])cc2)c(=O)c2ccccc12 | 1.89% | 3.4% (inactive) | 9.65%
NS(=O)(=O)c1ccc(NC(=O)COC(=O)c2ccc(Cl)nc2)cc1 | 1.74% | 3.68% (inactive) | 9.84%

Structure (SMILES) | % Hoechst-high responders | % tubulin-high responders | toxicity
O=C(O)CCN(Cc1ccccc1)S(=O)(=O)c1c(Cl)cccc1Cl | 1.31% | 2.16% (inactive) | 1.51%
C/[N+]([O-])=C\c1ccc([N+](=O)[O-])o1 | 1.53% | 1.72% (inactive) | 3.24%
CCOC(=O)N1CCN(C(=O)c2ccccc2N(Cc2ccccc2)S(=O)(=O)c2ccc(OC)cc2)CC1 | 60.4% | 17.8% (active) | 42.6%
COc1ccc(-n2c(C)nn(CC3CC3)c2=O)cc1 | 1.41% | 0.918% (inactive) | 4.19%
CCCOC(=O)c1[nH]c2c(c1C)C(=O)CC(c1cc(OC)c(OC)c(OC)c1)C2 (stereo not given) | 1.51% | 5.08% (inactive) | 9.25%
COc1cc(/C=C(\C#N)c2nc3c(s2)CC(C)CC3)ccc1O (stereo not given) | 2.11% | 1.86% (inactive) | 0.488%
Cc1ccc(-n2c(C)cc(C(=O)CSc3nnc4ccccn34)c2C)cc1 | 2.88% | 3.52% (inactive) | 5.15%
CCC(=O)Nc1cccc(NC(=O)c2cccnc2)c1 | 1.83% | 4.1% (inactive) | 8.32%
COc1ccc(-n2nnnc2-c2nc3ccccc3s2)cc1 | 2.51% | 4.84% (inactive) | 1.66%
Fc1c(F)c(C(F)(F)F)c(F)c(F)c1N1CCN(c2ccc3nnc(C(F)(F)F)n3n2)CC1 | 7.05% | 6.71% (active) | 8.52%
COc1ccccc1Nc1nc(N)nc(CN(C)C2CCCCC2)n1 | 1.52% | 3.4% (inactive) | 5.42%
CCC1(CC)Cc2ccccc2-c2nc3ccccc3c(=O)n21 | 1.65% | 4.36% (inactive) | 6.77%
O=C(/C(=C/c1cccc(Cl)c1)c1nc2ccccc2[nH]1)c1ccccc1 | 42.6% | 47.1% (active) | 68.7%
O=C(COC(=O)/C=C/c1nc2ccccc2s1)Nc1ccccc1Oc1ccccc1 | 2.41% | 2.82% (inactive) | 3.33%
Cc1ccc(-c2cc(=O)c3ccc(F)cc3[nH]2)cc1 | 14.3% | 22.4% (active) | 28.4%
Cc1cccc(OCCCC(=O)Nc2ccc(S(=O)(=O)N3CCCC3)cc2)c1 | 2.42% | 3.34% (inactive) | 1.31%
Cc1ccc(/C=N/NC(=O)c2sccc2OCc2ccc(F)cc2)cc1 | 18.4% | 39.2% (active) | 68.8%
CCOc1cccc(-c2nnc3sc(COc4ccc(OC)cc4)nn23)c1 | 1.53% | 1.43% (inactive) | 2.39%
O=C(Cc1ccccc1)NC(=S)Nc1ccc(N2CCCCC2)cc1 | 2.7% | 1.21% (inactive) | 5.2%
CCCn1c(SCC(=O)Nc2ccc(C)c(S(=O)(=O)N3CCOCC3)c2)n[nH]c1=O | 2.38% | 5.82% (inactive) | 5.63%
Nc1ncc(-c2cc3ccccc3oc2=O)s1 | 2.39% | 5.77% (inactive) | 5%
CN(NC(=O)c1ccccc1F)c1nc(C(F)(F)F)nc2ccccc12 | 59.1% | 12.1% (active) | 32.2%
CCOC(=O)c1sc2nc(C)nc(SCC(N)=O)c2c1C | 2.34% | 3.35% (inactive) | 5.02%
COc1ccccc1-c1nc(C#N)c(N2CCC(C(N)=O)CC2)o1 | 1.21% | 0.805% (inactive) | 3.26%
COc1ccc(-c2cc(C(=O)NCc3ccco3)no2)cc1OC | 1.41% | 1.62% (inactive) | 8.27%

Structure (SMILES) | % Hoechst-high responders | % tubulin-high responders | toxicity
Cc1ccc(-c2cc(=O)c3ccc(Cl)cc3[nH]2)cc1 | 1.34% | 2.15% (inactive) | 1.49%
CC(C)CNC(=O)CC(NCC(C)C)C(=O)O (stereo not given) | 2.02% | 2.59% (inactive) | 6.47%
CC(C)C(=O)NC(=S)Nc1ccccc1F | 1.63% | 3.48% (inactive) | 5.15%
CCOc1ccc(Br)cc1S(=O)(=O)Nc1ccc(C(=O)OC(C)C(=O)N(C)c2ccccc2)cc1 (stereo not given) | 0.626% | 6.66% (inactive) | 0.658%
O=C1CC(=O)Nc2cc(S(=O)(=O)N3CCN(c4cccc(C(F)(F)F)c4)CC3)ccc2N1 | 10.2% | 22.1% (active) | 36.8%
O=C(CCN1C(=O)/C(=C/c2cccs2)SC1=S)NNC(=O)c1cccc(O)c1 | 1.28% | 1.78% (inactive) | 8.2%
CN(Cc1ccccc1)C(=O)COC(=O)c1ccccc1Nc1ccccc1 | 1.59% | 6.59% (inactive) | 4.42%
COc1ccccc1C(=O)n1nc(-c2ccccc2)nc1N | 2.45% | 1.99% (inactive) | 31.9%
CCOC(=O)Cc1ncccc1C(=O)Nc1ccc(OC)cc1 | 2.23% | 3.2% (inactive) | 5.66%
CCOc1ccc(NC(=S)N2CCC(N(C)CC3CCCO3)CC2)cc1 (stereo not given) | 1.17% | 2.22% (inactive) | 7.25%
CC1Cc2ccccc2N1S(=O)(=O)c1c(N)n(C)c(=O)n(C)c1=O (stereo not given) | 3.17% | 3.06% (inactive) | 7.69%
COc1ccc(Nc2oc(-c3ccccc3Cl)nc2C#N)cc1 | 19.8% | 22.5% (active) | 63.9%
COc1ccc(-c2[nH]ncc2CN(C)Cc2c(C)n[nH]c2C)c(OC)c1 | 1.45% | 3.81% (inactive) | 16.7%
COc1ccc(C2NC(=S)NC3=C2CCc2ccccc23)cc1OC (stereo not given) | 3.43% | 3.22% (inactive) | 5.09%
COc1ccccc1NC(=O)C1=C(C)Nc2nc3ccccc3n2C1c1cccs1 (stereo not given) | 37.9% | 14.5% (active) | 54.8%
C/C(CC1CC(C)(C)OC1=O)=N/Nc1nc(-c2ccccc2)cs1 (stereo not given) | 2.24% | 6.39% (inactive) | 11.5%
CC(Sc1nnc2c(n1)C1CCC2(C)C1(C)C)C(=O)Nc1ccccc1 (stereo not given) | 3% | 3.52% (inactive) | 9.4%
CC[C@H]1CN2CCc3cc(OC)c(OC)cc3[C@@H]2C[C@@H]1C[C@H]1NCCc2cc(OC)c(OC)cc21 | 20.9% | 55.7% (active) | 75.2%
Oc1ccc(Cl)cc1/C=N/c1nc2ccccc2[nH]1 | 3.67% | 2.45% (inactive) | 20.5%
CCOC(=O)CC(NC(=O)C1c2ccccc2Oc2ccccc21)c1ccc(C)cc1 (stereo not given) | 1.91% | 1.78% (inactive) | 3.3%
CCCC(=O)Nc1nc2ccc(NC(=O)c3cccnc3)cc2s1 | 19.5% | 35.9% (active) | 55.8%
N#CC1=C(N)Oc2c(sc3ccccc23)C1c1ccco1 (stereo not given) | 55.7% | 24.9% (active) | 32.3%
CCOc1ccc(NC(=O)COc2ccc(C(=O)NC3CCCc4ccccc43)cc2OC)cc1 (stereo not given) | 2.51% | 5.53% (inactive) | 4.7%
CCc1ccc(NC(=O)CC2C(=O)NCCN2C(=S)Nc2ccccc2)cc1 (stereo not given) | 3% | 3.9% (inactive) | 11.2%
Cc1c(/C=N/N2C(=O)C3C4C=CC(C4)C3C2=O)c2ccccc2n1C (stereo not given) | 1.92% | 5.53% (inactive) | 6.18%
